TROY NFkB inh – TROY signaling inhibition; Q293 LMP1-TROYcd NF-kB luciferase reporter, 4 h; inhibition, % at 10 µM; hit rate 0.98% among 360,000; AID 1347056;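 active = compounds whose plate-normalised and pattern-corrected inhibition of the luciferase reporter signal at the single screening dose is 50% or more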
HIF-2a inh – HIF-2a inhibition. hit rate 0.72% among 360,000. 786-0 RCC cells HIF-2a reporter, luciferase luminescence, overnight. inhibition, % at 18.8 µM;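 active = inhibition of the luminescence signal of 40% or more relative to plate controls, in a single-dose primary screen at 18.75 µM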
Shn3 inh set2 – Schnurri-3 reporter inhibition in Clone20 osteoblasts. inhibition, % at 12.5 µM. Clone20 osteoblast Shn3 3'UTR firefly luciferase, 24 h. hit rate 0.52% among 360,000;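 active = mean inhibition of at least 75% with every replicate also reaching 75%; inconclusive = mean inhibition at least 75% but some replicate below; inactive = mean inhibition below 75%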;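 note: 0% = median of neutral control wells and 100% = pilot-screen positive control compound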
EBV LMP1 NFkB – reduces LMP1-driven NF-kappaB luciferase signal; LMP1-induced NF-kappaB luciferase reporter cells, luminescence; inhibition, % at 12.5 µM; hit rate 0.69% among 350,000; AID 504558; in the data active = inhibition above about 41%; inconclusive = no clear call, values can overlap the other calls;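 note: 0% = neutral control wells and 100% = reference inhibitor control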
TRPM1 prom inh – MITF TRPM1 promoter inhibition in SK-MEL-5 cells. SK-MEL-5 TRPM1 promoter luciferase, 24 h. inhibition, % at 12.5 µM. hit rate 0.83% among 330,000;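 active = mean inhibition across replicates of 60% or more, whatever share of single replicates reaches that level; inconclusive = some that reach 60%, reason not given; inactive = mean inhibition across replicates below 60%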
TWEAK-Fn14 inh – blocks TWEAK-Fn14 interaction in a reporter cell assay; TWEAK-stimulated Fn14 reporter cells, luciferase luminescence, 8 h; inhibition, % at 10 µM; hit rate 2% among 360,000; in the data active = inhibition above about 50%
* marks the source's active call; other numbers are inactive results; ? = inconclusive; · = not tested or not shown. In the library only some 3.4% were active in any assay of this set; here they are far more common.

SMILES | TROY NFkB inh | HIF-2a inh | Shn3 inh set2 | EBV LMP1 NFkB | TRPM1 prom inh | TWEAK-Fn14 inh
CC(=C\c1ccccc1)/C=C1/SC(=S)N(CCC(=O)O)C1=O | 9 | 81* | 5 | 0 | 5 | 55*
O=C(CSCC(=O)N1CCCCC1)Nc1nc(-c2ccccc2)c(-c2ccccc2)s1 | 8 | -20 | 27 | 16 | · | 52*
Cc1c(/C(O)=C2/C(=O)C(=O)N(CCN3CCOCC3)C2c2cccs2)cnn1-c1ccccc1 (stereo unspecified) | 60* | -44 | -23 | -5 | -44 | 53*
Cc1ccc(NC(=O)CCOc2ccccc2C)cc1C | -35 | -111 | -3 | -2 | -37 | -20
NC(=O)C1CCN(C(=O)COc2ccc3ccc(=O)oc3c2)CC1 | 2 | 5 | 1 | -4 | -2 | -22
COCCNC(=O)CCN1N=C(c2ccccc2)CCC1=O | 8 | 19 | 8 | -4 | -2 | 18
COc1ccc(C)c2sc(N(CCN(C)C)C(=O)/C=C/c3cccs3)nc12 | -38 | 8 | -16 | 0 | 88* | -1
Cc1ccc(S(=O)(=O)n2cccc2/C=C/[N+](=O)[O-])cc1 | -11 | 30 | 94* | 36 | · | -32
CCc1ccc(S(=O)(=O)/N=C2\C=C(Nc3cccc(C(=O)O)c3)C(=O)c3ccccc32)cc1 | -7 | -68 | 15 | -9 | 20 | 98*
CC(=C1SC(=S)NC1=O)c1ccccc1 | -20 | -14 | 0 | 7 | -3 | -9
COc1cccc(NC(=O)N2CCc3nc(Nc4cc(Cl)cc(Cl)c4)ncc3C2)c1 | 0 | -48 | 15 | · | · | 13
O=C(c1cc2nc(-c3ccco3)cc(C(F)(F)F)n2n1)N1CCN(c2ccccn2)CC1 | -2 | -5 | 13 | 10 | 9 | 51*
COc1ccc(N=C(NN)c2ccc3ccccc3n2)cc1 | 91* | 56* | 55 | 35 | 45 | 101*
CCCc1cc(=O)oc2cc(OCC(=O)NCCN3CCOCC3)c(Cl)cc12 | -12 | 2 | 0 | 4 | · | -31
Cc1ccn2cc(C(=O)Nc3ccc4c(c3)OCCO4)nc2c1 | 49 | -151 | -3 | 7 | -29 | 62*
CN(C)CCCn1c(=S)[nH]c2ccccc2c1=O | 9 | 17 | -9 | 0 | -5 | -3
CC1=NC(=O)C(N=Nc2ccccc2)N1c1ccccc1 (stereo unspecified) | -13 | -226 | -66 | -39 | -16 | -15
CCC(C(=O)OCC(=O)C1(O)CCC2C3CCC4=CC(=O)CCC4(C)C3C(O)CC21C)C(C)C (stereo unspecified) | 37 | 0 | 42 | -3 | -2 | 30
CC(C)C(=O)Nc1ccc(C(=O)N/N=C/c2cc(Br)cc(Br)c2O)cc1 | 2 | 13 | 81 | 44* | 17 | -2
O=C(CSc1nnc(COc2ccc(Cl)cc2)o1)Nc1nccs1 | -52 | -14 | -25 | -2 | · | -1
O=C(NCCCNC(=O)c1ccco1)c1ccc(Cl)cc1 | 61* | -25 | -58 | -1 | -9 | 70*
C=CCN(CC(=O)Nc1cccnc1)S(=O)(=O)c1ccc(Cl)cc1 | -2 | 19 | 4 | -6 | 6 | 4
CCC(=O)Nc1c(S(=O)(=O)c2ccccc2)c2nc3ccccc3nc2n1C(C)c1ccccc1 (stereo unspecified) | 73* | 27 | 12 | 2 | -3 | 50*
COc1cccc(-c2cc(NC=O)c3ncc(-c4cccc(C(=O)NCCN(C)C)c4)n3c2)c1 | -2 | -11 | -5 | · | · | -17
COc1cc(C(=O)Oc2cccc(Nc3ncnc4ccccc34)c2)cc(OC)c1OC | 79* | -47 | 69 | 34 | 26 | 99*
SMILES | TROY NFkB inh | HIF-2a inh | Shn3 inh set2 | EBV LMP1 NFkB | TRPM1 prom inh | TWEAK-Fn14 inh
CCN(CC)C(=O)Cn1cc(C(=O)C(=O)NCCCN2CCCCC2)c2ccccc21 | 3 | 13 | 3 | -5 | -4 | 4
N#Cc1c(-c2ccc(Br)cc2)cc(-c2cccnc2)nc1N | 0 | 3 | 5 | 3 | -3 | 7
Cc1ccc(NCC(=O)N/N=C\c2ccc[nH]2)cc1 | 69* | 12 | 0 | · | · | 89*
c1cc(-c2cnc3cccnn23)c2cccnc2c1 | 36 | 28 | 5 | · | · | 61*
COc1ccc(-c2cn3ccccc3n2)cc1 | 11 | -117 | · | 25 | -3 | 51*
Cc1cc(C(F)(F)F)nn1CC(=O)N1CCCCC1C (stereo unspecified) | · | 19 | -15 | -1 | 4 | 83*
COCCCOc1ccnc(CS(=O)c2nc3ccccc3[nH]2)c1C (stereo unspecified) | -7 | -143 | -51 | -20 | -23 | 2
COc1cccc(CCc2nnc(CCC(=O)NC(C)Cc3cccs3)o2)c1 (stereo unspecified) | -18 | 13 | -2 | -1 | 1 | 0
CC1(C)CC(=O)C2=C(C1)c1c(ccc3ccccc13)NC2c1cc([N+](=O)[O-])cc([N+](=O)[O-])c1O (stereo unspecified) | 53* | 36 | 10 | -9 | 17 | 42
CCOc1ccccc1C=NNC(=O)C(=O)NN=Cc1ccccc1OCC | -7 | 10 | 5 | 7 | -5 | -12
O=C(O)c1c(F)c(F)cc2ccccc12 | -2 | 17 | -17 | -3 | -12 | 107*
CN(C)c1ccc(C2NC(=O)c3ccccc3N2)cc1 (stereo unspecified) | 41 | -226 | -75 | 3 | -116 | 62*
COc1ccccc1-c1csc2ncnc(Sc3nnnn3C)c12 | -8 | 20 | 13 | 6 | 2 | 23
CCCS(=O)(=O)NC(=O)C1(C)CCN(C(=O)c2ccc(OC(F)F)cc2)C1 (stereo unspecified) | 6 | 5 | 1 | · | · | -1
O=C(NCc1ccc2c(c1)OCO2)c1cccc(F)c1 | · | -19 | -15 | 8 | 2 | 82*
O=C1CC(C(=O)N2CCCc3ccccc32)CN1c1ccc(F)cc1 (stereo unspecified) | 49 | -38 | -15 | -4 | -9 | 61*
CSCCC(Nc1ncnc2ccc(Br)cc12)C(=O)O (stereo unspecified) | 21 | 5 | 9 | 1 | 5 | 25
Cc1cc(OCC(=O)NNC(=O)c2cccnc2)cc(C)c1Cl | -18 | 6 | 9 | -2 | 7 | -15
CCN(CC)CCN1C(=O)c2ccccc2NC1c1ccc(N(C)C)cc1 (stereo unspecified) | 21 | -19 | 0 | 9 | 14 | 68*
COc1ccc(-c2noc(N3CCC(C(=O)Nc4cc(OC)c(OC)c(OC)c4)CC3)n2)cc1 | 16 | -11 | 7 | 9 | -3 | 1
Cc1cc(C(=O)OCC(=O)NC2CCCC(C)C2C)c(C)o1 (stereo unspecified) | 14 | -1 | 8 | 4 | 3 | 7
COc1ccc(NS(=O)(=O)c2ccc3nc(COc4cccc5ccccc45)[nH]c3c2)cc1 | 38 | 22 | 35 | -5 | 10 | 59*

From PubChem BioAssay
